Records with an inconclusive call do not appear. The source made the active and inactive calls. Unless noted, the call rests on the fitted dose curve; in most records, active means well fitted curve in the direction sought with a large enough effect; inconclusive means small, poorly fitted or top-dose-only effect, or another doubt; inactive means no such curve, though single readings can be large; an effect the other way counts as inactive or inconclusive.

The values that follow come from PubChem BioAssay (NCATS).

Assay [1] in a line: qHTS for Inhibitors of Plasmodium falciparum (GB4) proliferation (AID 504315). Further: nearly all actives have a fitted effect of over 50% in size. Further: potency means the concentration at half of the fitted maximal effect. The method in brief: (§1)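 Parasite growth measured as SYBR Green DNA fluorescence (ex 485, em 535 nm) after overnight lysis following 72 h culture at 37 °C, 0.3% parasitemia, 2.5% hematocrit. Values normalized against DMSO and 0.29 uM artemisinin controls, with plate-stack correction.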
For orientation: Quantitative high-throughput screening tests each substance at several concentrations.

Assay [2] is described as follows: qHTS for Inhibitors of Plasmodium falciparum (7G8) proliferation (AID 504316). Further: series mostly up to about 6.7 µM; nearly all actives have a fitted effect of over 65% in size. The method in brief:
as §1

A short description of assay [3]: qHTS for Inhibitors of Plasmodium falciparum (CP250) proliferation (AID 504320). In a few lines:
as §1

For assay [4], the target named is Atrial natriuretic peptide receptor 1 (Homo sapiens) (UniProt P16066). Nature of the assay: Natriuretic polypeptide receptor (hNpr1) antagonism - Pilot CMLD screen (AID 1347052; calls by dose curve;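 further: HEK293 cells with hNpr1 stimulated by hNppA peptide at 0.1 nM; cGMP level read as GloSensor luciferase luminescence after agonist stimulation; series mostly up to about 9.2 µM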).
Sequence of Atrial natriuretic peptide receptor 1 (Homo sapiens) (P16066 whole entry, looked up): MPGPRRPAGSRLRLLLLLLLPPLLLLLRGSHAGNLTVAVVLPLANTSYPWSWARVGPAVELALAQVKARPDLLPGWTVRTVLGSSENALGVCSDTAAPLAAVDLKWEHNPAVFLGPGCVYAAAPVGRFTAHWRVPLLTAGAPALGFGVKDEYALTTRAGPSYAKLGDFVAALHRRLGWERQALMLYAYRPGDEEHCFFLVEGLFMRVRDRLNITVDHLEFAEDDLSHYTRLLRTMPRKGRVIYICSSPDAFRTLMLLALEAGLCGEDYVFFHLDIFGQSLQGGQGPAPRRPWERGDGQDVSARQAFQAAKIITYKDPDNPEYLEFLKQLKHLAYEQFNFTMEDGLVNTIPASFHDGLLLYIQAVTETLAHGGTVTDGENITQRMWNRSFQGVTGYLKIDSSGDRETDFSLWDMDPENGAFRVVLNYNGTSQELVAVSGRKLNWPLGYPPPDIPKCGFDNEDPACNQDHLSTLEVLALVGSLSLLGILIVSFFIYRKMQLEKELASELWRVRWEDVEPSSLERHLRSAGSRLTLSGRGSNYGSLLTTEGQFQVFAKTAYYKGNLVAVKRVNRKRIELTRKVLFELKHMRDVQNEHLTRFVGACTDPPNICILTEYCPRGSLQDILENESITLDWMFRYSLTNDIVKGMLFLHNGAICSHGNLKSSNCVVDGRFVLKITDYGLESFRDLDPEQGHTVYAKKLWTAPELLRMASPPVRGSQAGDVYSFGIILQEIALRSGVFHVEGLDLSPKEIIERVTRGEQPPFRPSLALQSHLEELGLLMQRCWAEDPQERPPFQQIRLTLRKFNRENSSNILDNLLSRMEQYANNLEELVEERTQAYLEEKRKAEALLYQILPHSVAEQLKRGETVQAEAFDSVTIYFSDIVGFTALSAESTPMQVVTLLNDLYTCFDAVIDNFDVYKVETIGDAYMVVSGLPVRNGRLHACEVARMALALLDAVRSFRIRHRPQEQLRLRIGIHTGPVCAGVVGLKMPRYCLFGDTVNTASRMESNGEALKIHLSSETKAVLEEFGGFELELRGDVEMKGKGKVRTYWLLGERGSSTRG
A short description of assay [5]: qHTS for Inhibitors of Plasmodium falciparum (HB3) proliferation (AID 504318). Further: nearly all actives have a fitted effect of over 60% in size. Further: potency means the concentration at half of the fitted maximal effect. In a few lines: as §1

Take `CC1(OC(=O)C2CCCC2)C(=O)C=C2C=C(c3ccsc3)N(C3CCCCC3)C=C2C1=O` (configuration not stated): the Potency entry in assay [1], in assay [2], in assay [3] and in assay [4] was “inactive” each time.
`COc1ccc2c3c(c(=O)oc2c1)[C@H]1O[C@](CCCCN2C(=O)c4ccccc4C2=O)(Cc2cc(OC)c(OC)cc21)O3`: the Potency is 2690 nM (active) in assay [1] and 1510 nM (active) in assay [5]. In assay [4], the Potency result was “inactive”.
Take `COc1cccc(-c2coc3ccc(Br)cc3c2=O)c1`: the Potency entry in assay [1], in assay [5], in assay [3] and in assay [4] was “inactive” in each case.
On to `COC(=O)C1=C(C(=O)OC)[C@@H]2N(CC=C(C)C)c3ccccc3[C@@]23CCC(=O)N(Cc2cccc(C(F)(F)F)c2)C3=N1`, for which the results for the Potency in assay [1] and in assay [5] were 849 nM (active) and 2940 nM (active), respectively. For the same compound, the Potency result in assay [4] was “inactive”.
The like results for `CCN1C(=NCCCOC(C)C)N[C@@H](CCc2ccccc2)[C@H](C(=O)NCCCOC(C)C)[C@H]1C` were, in that order, “inactive”, “inactive” and “inactive”.
